Our source for the log2 enrichment score values is the supplement of paper PMC11555231.

The chains are these.
B1: PADI4_3_P9D P9D (peptide)
chain: YRDHHYRHDKYCG
B2: PADI4_3_K10D K10D (peptide)
chain: YRDHHYRHPDYCG
B3: PADI4_3_D3K D3K (peptide)
chain: YRKHHYRHPKYCG
B4: PADI4_3_H8D H8D (peptide)
chain: YRDHHYRDPKYCG
B5: PADI4_3_H4K H4K (peptide)
chain: YRDKHYRHPKYCG
B6: PADI4_3_K10K K10K (peptide)
chain: YRDHHYRHPKYCG
B7: PADI4_3_H5D H5D (peptide)
chain: YRDHDYRHPKYCG
B8: PADI4_3_H5K H5K (peptide)
chain: YRDHKYRHPKYCG
B9: PADI4_3_Y11R Y11R (peptide)
chain: YRDHHYRHPKRCG
B10: PADI4_3_R2R R2R (peptide)
chain: YRDHHYRHPKYCG
B11: PADI4_3_R7K R7K (peptide)
chain: YRDHHYKHPKYCG
B12: PADI4_3_Y6K Y6K (peptide)
chain: YRDHHKRHPKYCG
B13: PADI4_3_Y11K Y11K (peptide)
chain: YRDHHYRHPKKCG
B14: PADI4_3_H4R H4R (peptide)
chain: YRDRHYRHPKYCG
B15: PADI4_3_K10R K10R (peptide)
chain: YRDHHYRHPRYCG
B16: PADI4_3_P9K P9K (peptide)
chain: YRDHHYRHKKYCG
B17: PADI4_3_H5R H5R (peptide)
chain: YRDHRYRHPKYCG
B18: PADI4_3_H4H H4H (peptide)
chain: YRDHHYRHPKYCG
B19: PADI4_3_D3H D3H (peptide)
chain: YRHHHYRHPKYCG
B20: PADI4_3_H8R H8R (peptide)
chain: YRDHHYRRPKYCG
B21: PADI4_3_R2K R2K (peptide)
chain: YKDHHYRHPKYCG
B22: PADI4_3_Y11D Y11D (peptide)
chain: YRDHHYRHPKDCG
B23: PADI4_3_Y6R Y6R (peptide)
chain: YRDHHRRHPKYCG
B24: PADI4_3_H8K H8K (peptide)
chain: YRDHHYRKPKYCG
B25: PADI4_3_R7D R7D (peptide)
chain: YRDHHYDHPKYCG
B26: PADI4_3_R7R R7R (peptide)
chain: YRDHHYRHPKYCG
B27: PADI4_3_R2D R2D (peptide)
chain: YDDHHYRHPKYCG
B28: PADI4_3_Y6D Y6D (peptide)
chain: YRDHHDRHPKYCG
B29: PADI4_3_D3R D3R (peptide)
chain: YRRHHYRHPKYCG
B30: PADI4_3_P9R P9R (peptide)
chain: YRDHHYRHRKYCG

PADI4, Q9UM07, sequence (Q9UM07 whole entry): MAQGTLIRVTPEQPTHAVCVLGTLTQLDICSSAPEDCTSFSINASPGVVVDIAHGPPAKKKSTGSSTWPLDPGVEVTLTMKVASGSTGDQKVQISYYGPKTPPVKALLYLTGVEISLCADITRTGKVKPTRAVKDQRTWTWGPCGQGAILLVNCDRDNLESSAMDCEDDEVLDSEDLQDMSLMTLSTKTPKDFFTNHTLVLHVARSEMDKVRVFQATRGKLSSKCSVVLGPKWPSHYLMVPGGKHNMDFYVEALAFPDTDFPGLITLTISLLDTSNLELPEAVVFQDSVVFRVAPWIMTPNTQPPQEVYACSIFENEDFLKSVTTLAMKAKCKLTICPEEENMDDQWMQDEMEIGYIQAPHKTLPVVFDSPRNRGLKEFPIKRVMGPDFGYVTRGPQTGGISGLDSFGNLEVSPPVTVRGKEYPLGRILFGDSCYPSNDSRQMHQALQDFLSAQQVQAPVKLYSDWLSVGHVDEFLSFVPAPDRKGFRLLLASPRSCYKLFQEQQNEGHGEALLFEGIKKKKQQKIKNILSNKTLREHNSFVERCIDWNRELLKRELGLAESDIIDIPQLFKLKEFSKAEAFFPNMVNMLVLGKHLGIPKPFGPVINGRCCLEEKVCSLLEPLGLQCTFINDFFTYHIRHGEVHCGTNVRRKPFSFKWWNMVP

The target of the experiment is PADI4, Q9UM07. Kind of experiment: log2 enrichment score relative to parent PADI4_3 peptide (binding to PADI4); higher = tighter binding than parent. As to conditions: CaCl2: 10 mM. Here is the method:
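Deep mutational scan of the cyclic peptide PADI4_3 (ClAc-D-Tyr1 initiator, thioether-cyclised to Cys12, C-terminal Gly plus HA tag, mRNA-displayed). Positions 2-11 were each randomised by NNK codons; Met was reprogrammed as N-methyl-alanine (MeA). One round of equilibrium panning against bead-immobilised human PADI4 (100 nM, 10 mM CaCl2, RT). Log2 enrichment (bound/input frequency) relative to the parent sequence (0 = parent), mean of three independent selections.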
As for B1, the log2 enrichment score is -2.06. The figure for B2 is -2.34; for B3 it is -3.84. The figure for B4 is -3.82; for B5 it is -2.3. In the case of B6, the log2 enrichment score turned out to be 0. The figure for B7 is -4.15. The figure for B8 is -2.71; for B9 it is -3.96. Turning to B10, the log2 enrichment score was determined as 0. As to B11, the log2 enrichment score was -0.44. The result for B12 reads -1.84; that for B13, -4.77; that for B14, 2.48. The result for B15 reads -0.238; that for B16, -1.76. Consider B17, for which the log2 enrichment score is -3.55. With B18, the log2 enrichment score was determined as 0. The result for B19 reads -3.57. The figure for B20 is -3.15; for B21 it is 0.59.

For the molecule B22, the log2 enrichment score is -3.74.

On to B23, for which the log2 enrichment score is -0.786. Turning to B24, the log2 enrichment score was -3.86.

On to B25, for which the log2 enrichment score stood at 0.031. Consider B26, for which the log2 enrichment score stood at 0. The result for B27 reads -3.75. The result for B28 reads -2.27; that for B29, -2.94; that for B30, -1.83.
